Laboratory results published in the supplement of paper PMC7366291.
Where a name gives a salt, the structure may show the parent alone. ± gives the standard deviation or the standard deviation of the averaged measurements.

Key:
Conditions in all cases: 25 µM; exposure: 24-48 hpf
[1] = tested on: Danio rerio Tg(wt1b:EGFP) embryo, pronephros; test: glomerular separation, fold change vs DMSO control; higher = glomeruli further apart (abnormal)
How it was run: (§1)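 From 24 to 48 hpf, at 28.5°C, dechorionated Tg(wt1b:EGFP) zebrafish embryos sat in HEPES-buffered E3 with 0.003% PTU carrying 25 μM compound and 0.5% DMSO. Their pronephroi were imaged dorsally in 96-well plates filled with agarose, using 470 nm light and 10 z-slices. A Fiji macro measured distances and angles between 16 reference points that were set manually on maximum projections, and any value more than 2 SD from its feature mean was excluded. Features are expressed as fold change relative to the mean of DMSO-treated embryos imaged on the same day.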

[2] = tested on: Danio rerio Tg(wt1b:EGFP) embryo, pronephros; test: glomerular width (mean of left and right), fold change vs DMSO control; higher = wider glomerulus
How it was run: as §1

[3] = tested on: Danio rerio Tg(wt1b:EGFP) embryo, pronephros; test: fraction of imaged embryos annotated as normal kidney; higher = less nephrotoxic; extreme values may be limits of the assay
How it was run: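 Dechorionated Tg(wt1b:EGFP) zebrafish embryos were exposed in 12-well plates to 25 μM compound in 0.5% DMSO, 5 mM HEPES-buffered E3 with 0.003% PTU, from 24 to 48 hpf at 28.5°C. Tricaine-anaesthetised larvae were oriented dorsally in agarose-filled 96-well plates, and pronephroi were imaged by widefield fluorescence (470 nm, 10 z-slices). Each embryo was manually annotated from maximum projections. The read-out is the fraction of embryos per treatment assigned to the normal-kidney category.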

[4] = tested on: Danio rerio Tg(wt1b:EGFP) embryo, pronephros; test: pronephric angle neck segment to proximal convoluted tubule (mean of left and right), fold change vs DMSO control; higher = larger pronephric angle
How it was run: as §1

C=CCSCC1Nc2cc(Cl)c(S(N)(=O)=O)cc2S(=O)(=O)N1 (configuration not stated) [Althiazide]
glomerular separation [1]: 1.08 ± 0.28 | glomerular width [2]: 0.962 ± 0.12 | fraction of imaged embryos annotated as normal kidney [3]: 0.5 | pronephric angle neck segment [4]: 1.09 ± 0.083

CC(C)n1c(/C=C/C(O)CC(O)CC(=O)O)c(-c2ccc(F)cc2)c2ccccc21 (configuration not stated) [Fluvastatin sodium salt]
glomerular separation [1]: 4.31 ± 1.6 | glomerular width [2]: 0.609 ± 0.057 | fraction of imaged embryos annotated as normal kidney [3]: 0 | pronephric angle neck segment [4]: 1.56 ± 0.093

CN1CCCN=C1/C=C/c1cccc(O)c1 [Oxantel pamoate]
glomerular separation [1]: 0.88 ± 0.16 | glomerular width [2]: 1.012 ± 0.0033 | fraction of imaged embryos annotated as normal kidney [3]: 0.917 | pronephric angle neck segment [4]: 1.03 ± 0.034

NS(=O)(=O)c1cc(C2(O)NC(=O)c3ccccc32)ccc1Cl (configuration not stated) [Chlorthalidone]
glomerular separation [1]: 1.04 ± 0.23 | glomerular width [2]: 1.04 ± 0.079 | fraction of imaged embryos annotated as normal kidney [3]: 0.75 | pronephric angle neck segment [4]: 1.02 ± 0.073

CN(C)c1cc(NC(=O)CNC(C)(C)C)c(O)c2c1C[C@H]1C[C@H]3[C@H](N(C)C)C(O)=C(C(N)=O)C(=O)[C@@]3(O)C(O)=C1C2=O [Tigecycline]
glomerular separation [1]: 0.759 ± 0.22 | glomerular width [2]: 1.03 ± 0.045 | fraction of imaged embryos annotated as normal kidney [3]: 0.833 | pronephric angle neck segment [4]: 0.954 ± 0.02

CCCCNC(=O)NS(=O)(=O)c1ccc(C)cc1 [Tolbutamide]
glomerular separation [1]: 1.01 ± 0.53 | glomerular width [2]: 1.01 ± 0.014 | fraction of imaged embryos annotated as normal kidney [3]: 0.833 | pronephric angle neck segment [4]: 1.04 ± 0.023

CC1(C)S[C@@H]2[C@H](NC(=O)[C@H](N)c3ccc(O)cc3)C(=O)N2[C@H]1C(=O)O [Amoxicillin]
glomerular separation [1]: 1.13 ± 0.42 | glomerular width [2]: 0.961 ± 0.046 | fraction of imaged embryos annotated as normal kidney [3]: 0.833 | pronephric angle neck segment [4]: 1.04 ± 0.074

CN(C)CCN(Cc1ccccc1)c1ccccn1 [Tripelennamine hydrochloride]
glomerular separation [1]: 0.843 ± 0.37 | glomerular width [2]: 0.982 ± 0.054 | fraction of imaged embryos annotated as normal kidney [3]: 1 | pronephric angle neck segment [4]: 1.1 ± 0.083

O=C(CCCN1CCC(O)(c2ccc(Cl)cc2)CC1)c1ccc(F)cc1 [Haloperidol]
glomerular separation [1]: 1.19 ± 0.53 | glomerular width [2]: 0.918 ± 0.086 | fraction of imaged embryos annotated as normal kidney [3]: 0.833 | pronephric angle neck segment [4]: 0.974 ± 0.046

C[C@]12CC[C@@H]3c4ccc(O)cc4CC[C@H]3[C@@H]1CCC2=O [Estrone]
glomerular separation [1]: 0.922 ± 0.35 | glomerular width [2]: 0.983 ± 0.0046 | fraction of imaged embryos annotated as normal kidney [3]: 1 | pronephric angle neck segment [4]: 1.05 ± 0.019

CN1CCCN(C(c2ccccc2)c2ccc(Cl)cc2)CC1 (configuration not stated) [Homochlorcyclizine dihydrochloride]
glomerular separation [1]: 1.08 ± 0.45 | glomerular width [2]: 0.975 ± 0.015 | fraction of imaged embryos annotated as normal kidney [3]: 1 | pronephric angle neck segment [4]: 1.013 ± 0.0017

CC(=O)Oc1cc(C(F)(F)F)ccc1C(=O)O [Triflusal]
glomerular separation [1]: 1.26 ± 0.59 | glomerular width [2]: 0.901 ± 0.012 | fraction of imaged embryos annotated as normal kidney [3]: 0.917 | pronephric angle neck segment [4]: 1.02 ± 0.031

NS(=O)(=O)c1cc2c(cc1C(F)(F)F)NC(Cc1ccccc1)NS2(=O)=O (configuration not stated) [Bendroflumethiazide]
glomerular separation [1]: 1.15 ± 0.68 | glomerular width [2]: 0.896 ± 0.043 | fraction of imaged embryos annotated as normal kidney [3]: 0.875 | pronephric angle neck segment [4]: 1.09 ± 0.083

Cn1c(=O)c2c(ncn2CC2OCCO2)n(C)c1=O [Doxofylline]
glomerular separation [1]: 1.55 ± 0.87 | glomerular width [2]: 0.971 ± 0.021 | fraction of imaged embryos annotated as normal kidney [3]: 0.917 | pronephric angle neck segment [4]: 1.03 ± 0.03

CC=CC1=C(C(=O)O)N2C(=O)[C@@H](NC(=O)[C@H](N)c3ccc(O)cc3)[C@H]2SC1 [Cefprozil]
glomerular separation [1]: 0.967 ± 0.4 | glomerular width [2]: 1.086 ± 0.0056 | fraction of imaged embryos annotated as normal kidney [3]: 0.917 | pronephric angle neck segment [4]: 0.965 ± 0.061

COc1ccccc1Oc1c(NS(=O)(=O)c2ccc(C(C)(C)C)cc2)nc(-c2ncccn2)nc1OCCO [Bosentan]
glomerular separation [1]: 1.19 ± 0.5 | glomerular width [2]: 1.02 ± 0.034 | fraction of imaged embryos annotated as normal kidney [3]: 0.833 | pronephric angle neck segment [4]: 1.03 ± 0.029

CS(=O)(=O)Nc1ccc([N+](=O)[O-])cc1Oc1ccccc1 [Nimesulide]
glomerular separation [1]: 3.39 ± 1.9 | glomerular width [2]: 0.837 ± 0.056 | fraction of imaged embryos annotated as normal kidney [3]: 0 | pronephric angle neck segment [4]: 1.38 ± 0.071

CCOC(=O)C1=C(C)NC(C)=C(C(=O)OC)C1c1cccc([N+](=O)[O-])c1 (configuration not stated) [Nitrendipine]
glomerular separation [1]: 5.49 ± 1 | glomerular width [2]: 0.6357 ± 0.0031 | fraction of imaged embryos annotated as normal kidney [3]: 0 | pronephric angle neck segment [4]: 1.29 ± 0.044

CC1=C(CC(=O)O)c2cc(F)ccc2/C1=C\c1ccc([S+](C)[O-])cc1 (configuration not stated) [Sulindac]
glomerular separation [1]: 0.735 ± 0.15 | glomerular width [2]: 0.8774 ± 0.0075 | fraction of imaged embryos annotated as normal kidney [3]: 0.667 | pronephric angle neck segment [4]: 1.0374 ± 0.00064

CC1(C)S[C@@H]2[C@H](NC(=O)[C@H](C(=O)O)c3ccsc3)C(=O)N2[C@H]1C(=O)O [Ticarcillin sodium]
glomerular separation [1]: 0.953 ± 0.36 | glomerular width [2]: 1.01 ± 0.048 | fraction of imaged embryos annotated as normal kidney [3]: 0.8 | pronephric angle neck segment [4]: 1.006 ± 0.0094

CC[C@H](C)C(=O)O[C@H]1CCC=C2C=C[C@H](C)[C@H](CC[C@@H]3C[C@@H](O)CC(=O)O3)[C@H]21 [Mevastatin]
glomerular separation [1]: 4.87 ± 2.8 | glomerular width [2]: 0.798 ± 0.046 | fraction of imaged embryos annotated as normal kidney [3]: 0 | pronephric angle neck segment [4]: 1.73 ± 0.056

CCN(CC)CCCC(C)Nc1ccnc2cc(Cl)ccc12 (configuration not stated) [Chloroquine diphosphate]
glomerular separation [1]: 1.16 ± 0.51 | glomerular width [2]: 0.959 ± 0.049 | fraction of imaged embryos annotated as normal kidney [3]: 1 | pronephric angle neck segment [4]: 0.991 ± 0.019

COc1ccnc(C[S+]([O-])c2nc3cc(OC(F)F)ccc3[nH]2)c1OC (configuration not stated) [Pantoprazole sodium]
glomerular separation [1]: 1.04 ± 0.33 | glomerular width [2]: 1.042 ± 0.0056 | fraction of imaged embryos annotated as normal kidney [3]: 0.833 | pronephric angle neck segment [4]: 1.062 ± 0.0021

CN(CCOc1ccc(CC2SC(=O)NC2=O)cc1)c1ccccn1 (configuration not stated) [Rosiglitazone Hydrochloride]
glomerular separation [1]: 1.04 ± 0.39 | glomerular width [2]: 0.964 ± 0.03 | fraction of imaged embryos annotated as normal kidney [3]: 0.833 | pronephric angle neck segment [4]: 0.9727 ± 0.0063

CC(=O)[C@H]1CC[C@H]2[C@@H]3C=CC4=CC(=O)CC[C@@]4(C)[C@@H]3CC[C@]12C [Dydrogesterone]
glomerular separation [1]: 1.29 ± 0.6 | glomerular width [2]: 1.04 ± 0.02 | fraction of imaged embryos annotated as normal kidney [3]: 0.833 | pronephric angle neck segment [4]: 0.973 ± 0.012

CN1CCN(c2c(F)cc3c(=O)c(C(=O)O)cn4c3c2SCC4)CC1 [Rufloxacin]
glomerular separation [1]: 0.835 ± 0.21 | glomerular width [2]: 0.9236 ± 0.0089 | fraction of imaged embryos annotated as normal kidney [3]: 1 | pronephric angle neck segment [4]: 0.986 ± 0.027

Cc1cc2c(s1)Nc1ccccc1N=C2N1CCN(C)CC1 [Olanzapine]
glomerular separation [1]: 0.786 ± 0.41 | glomerular width [2]: 0.925 ± 0.034 | fraction of imaged embryos annotated as normal kidney [3]: 0.917 | pronephric angle neck segment [4]: 1.01 ± 0.041

C=C(CC)C(=O)c1ccc(OCC(=O)O)c(Cl)c1Cl [Ethacrynic acid]
glomerular separation [1]: 1.05 ± 0.28 | glomerular width [2]: 1.02 ± 0.0053 | fraction of imaged embryos annotated as normal kidney [3]: 0.75 | pronephric angle neck segment [4]: 0.9182 ± 0.0012
